Our source for the inhibition values is PubChem BioAssay AID720647 (Broad Institute, 2013).

In all, about 380,000 compounds went through this assay and about 1,300 (0.34%) were called active. The entries come from a sample that favours actives as a whole. A number with no mark means an inactive call.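 How the source made its calls: active means drop in luminescence signal, shown as inhibition above about 50% in the replicate tests (limit read from the data, passing the limit was not always enough); inconclusive means probably only some replicates passing the limit; inactive means the rest.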

This test concerns Drosophila bursicon receptor LGR2 (rickets). Put plainly: inhibitors of bursicon-induced LGR2 CRE-luciferase signal, primary screen, cell-based, HEK293, CRE-luciferase reporter, bursicon stimulation (AID 720647).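 Further: agonist challenge used bursicon conditioned medium at about half maximal strength.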 As to conditions: bursicon-stimulated, 4 h, at 9.99 µM, active compounds read high.
`N#C[C@@H]1N[C@H](CO)[C@@H]1c1ccc(/C=C/c2ccccc2)cc1`: the inhibition is -52.3%. The figure for `C[C@@H]1CN([C@@H](C)CO)C(=O)c2cc(-c3ccc(C#N)cc3)cnc2O[C@@H]1CN(C)Cc1cccnc1` is 21.1%; for `N#C[C@@H]1[C@H](c2ccc(C#CC3CCCCC3)cc2)[C@@H](CO)N1S(=O)(=O)c1ccccc1` it is 61.9% (active); for `CO[C@@H]1CN(C)C(=O)c2cc(NS(C)(=O)=O)ccc2OC[C@@H](C)N(C(=O)C2CCC2)C[C@@H]1C` it is -11.1%.

On to `Cc1cc(C(=O)COc2ccccc2Cl)c(C)n1C1CC1`, for which the inhibition is -70%. As for `Clc1ccc(-c2cc(C3CCNCC3)[nH]n2)c(Cl)c1`, the inhibition is 2.21%.

In the case of `CCCNC(=O)[C@H]1[C@H](CO)[C@H]2Cn3c(ccc(-c4cccc(F)c4)c3=O)[C@@H]1N2C(=O)CC`, the inhibition was 4.62%. As for `CCNC(=O)C[C@@H]1CC[C@H]2[C@@H](COC[C@@H](O)CN2C(=O)c2cc(Cl)cc(Cl)c2)O1`, the inhibition was 11.4%. The figure for `CO[C@H]1CN(C)C(=O)c2cc(NC(=O)Nc3ccc4c(c3)OCO4)ccc2OC[C@@H](C)NC[C@@H]1C` is -36.2%; for `CCOc1ccc(NC(=O)C(C)N2C(=O)c3ccccc3C2=O)cc1` (configuration not stated) it is -1.28%; for `Cc1ccc(S(=O)(=O)NCC[C@@H]2CC[C@@H](NC(=O)CCN3CCCCC3)[C@@H](CO)O2)cc1` it is 3.54%. The figure for `O=C(Cn1cc(/C=N/NC(=O)c2cccc(C(F)(F)F)c2)c2ccccc21)Nc1ccc(F)cc1` is 13.4%.

In the case of `O=c1oc2ccccc2cc1-c1cn(-c2ccccc2)c(=S)[nH]1`, the inhibition is 102% (active). On to `O=C(N[C@H]1CC[C@@H](CCNS(=O)(=O)c2ccc(F)cc2)O[C@@H]1CO)c1ccccn1`, for which the inhibition is 11.4%. For `CCCN1[C@@H]2c3ccc(C4=CCCC4)c(=O)n3C[C@@H]2[C@@H](CO)[C@@H]1C(=O)NCc1ccccn1`, the inhibition was -8.46%. As to `C[C@H](CO)N1C[C@H](C)[C@H](CN(C)Cc2ccncc2)Oc2ccc(NC(=O)C3CCCCC3)cc2CC1=O`, the inhibition is 10.2%.

In the case of `CCC(=O)N(C)C[C@@H]1Oc2cc(-c3ccc(C#N)cc3)ccc2S(=O)(=O)N([C@@H](C)CO)C[C@@H]1C`, the inhibition was -4.05%. As for `COc1cccc2cc(C(N)=O)/c(=N\NC(=O)c3ccccc3)oc12`, the inhibition was 72.2% (active). As to `COCC(=O)N1[C@H](C(=O)N2CCN(C)CC2)[C@@H](CO)[C@@H]2Cn3c(ccc(C4=CCCC4)c3=O)[C@@H]21`, the inhibition is -13.3%. The figure for `C[C@H]1CN([C@@H](C)CO)C(=O)c2cccc(NC(=O)CCCCCC(=O)Nc3ccccc3N)c2O[C@H]1CN(C)C(=O)Nc1ccccc1` is 0.187%. Turning to `COc1cccc2c1C(=O)c1c(O)c3c(c(O)c1C2=O)CC(O)(C(C)=NNC(=O)c1ccc(Cl)c(Cl)c1)CC3OC1CC(N)C(O)C(C)O1` (configuration not stated), the inhibition is 96.4% (active). Regarding `O=C(NC1=CC(=O)c2ccccc2C1=O)c1ccccc1`, the inhibition was 61.4% (active). The figure for `COc1ccc2c3c([nH]c2c1)[C@H](CO)N(Cc1ccccc1Cl)CC31CN(C(=O)C2CC2)C1` is 6.3%. The figure for `COc1cncc(-c2cnc3sc(NCCc4ccccn4)nn23)c1` is 20.8%; for `Cc1cc(=O)cc(C)n1-c1ccc(Cl)c(Cl)c1` it is 5.96%; for `COc1ccc(S(=O)(=O)N[C@H]2C=C[C@@H](CC(=O)O)O[C@@H]2CO)cc1` it is 14.6%.

Consider `COc1ccc(-c2cn(CC[C@H]3CC[C@@H](N)[C@H](CO)O3)nn2)cc1`, for which the inhibition is -5.75%. As to `Cc1noc(C)c1NC(=O)N(C)C[C@H]1Oc2ccc(NS(=O)(=O)c3ccc(F)cc3)cc2C(=O)N([C@@H](C)CO)C[C@H]1C`, the inhibition is -0.097%. For `COc1ccc(-c2csc(Nc3ccccn3)n2)cc1`, the inhibition was 78.5% (active).

On to `C[C@@H]1CN([C@@H](C)CO)S(=O)(=O)c2ccc(Br)cc2O[C@@H]1CN(C)C(=O)C1CCCCC1`, for which the inhibition is -1.83%. In the case of `O=C(CNCc1ccc(Cl)cc1)Nc1cccc(C(=O)O)c1`, the inhibition is 22.7%. Turning to `CCC(=O)Nc1ccc2c(c1)OC[C@H](C)N(CC1CCCCC1)C[C@@H](C)[C@H](OC)CN(C)C2=O`, the inhibition was 4.64%. Turning to `Cc1nc(NC(=O)c2ccc3c(c2)OCCO3)ccc1Br`, the inhibition is -47%. As for `COc1cccc(-c2ccc3c(c2)O[C@H](CN(C)C(=O)C2CCOCC2)[C@H](C)CN([C@H](C)CO)S3(=O)=O)c1`, the inhibition is -17.4%.

Regarding `C[C@H]1CN([C@@H](C)CO)C(=O)c2cc(-c3ccncc3)cnc2O[C@H]1CN(C)C(=O)c1cccc(F)c1`, the inhibition is -3.95%. On to `N#C[C@@H]1[C@@H](c2ccc(C#Cc3cccc(F)c3)cc2)[C@@H](CO)N1C(=O)C1CCC1`, for which the inhibition is -19.3%. For the compound `C[C@H]1CN([C@@H](C)CO)S(=O)(=O)c2ccc(C#Cc3cccc(F)c3)cc2O[C@@H]1CN(C)S(=O)(=O)c1cn(C)cn1`, the inhibition is 16.7%. For `O=C(c1ccc(F)cc1)N1CC2(C1)[C@H](c1ccccc1)[C@@H](CO)N2Cc1ccccn1`, the inhibition is -5%. `O=C(C[C@H]1C=C[C@H](NC(=O)Cc2ccccn2)[C@@H](CO)O1)NCCc1ccccc1`: the inhibition is 12.4%.

`CSc1ncnc2c1ncn2CC(=O)C1CCC2C3CCC4=CC(=O)CCC4(C)C3CCC12C` (configuration not stated): the inhibition was 89.8% (active). The figure for `CCOC(=O)/C=C/c1ccccc1O` is -29.5%; for `C[C@H](CO)N1C[C@H](C)[C@H](CN(C)CC2CC2)OCCCC[C@H](C)Oc2ccc(NC(=O)c3ccncc3)cc2C1=O` it is -8.96%; for `CCOc1cc(C(=O)OCC(=O)Nc2cccc(C)c2)ccc1OCC(=O)N1CCOCC1` it is 16.2%. Turning to `O=C(CSC(=S)N1CCOCC1)c1ccccc1`, the inhibition is 69.5% (active). On to `COC(=O)Nc1ncc(CN2C(=O)c3ccccc3C2=O)s1`, for which the inhibition was -22.5%.

With `CO[C@H](CN(C)C(=O)c1cnccn1)[C@@H](C)CN([C@@H](C)CO)S(=O)(=O)c1ccccc1`, the inhibition was -6.19%. For `C=CC[n+]1c(-c2ccc(C)cc2)csc1NNC(=O)Nc1ccccc1` the value was 6.29%.
